Screening results: PubChem, University of Pittsburgh Molecular Library Screening Center
HIV RNase H inh-1: HIV-1 RT RNase H inhibitors, primary screen, biochemical, fluorescence; Gag-Pol polyprotein (Human immunodeficiency virus type 1 group M subtype B (isolate …; RT-RNase H RNA/DNA duplex cleavage; inhibition, % at 10 µM; actives 1.9% (n = 65,000); AID 565, 2006; in the data active = inhibition above about 50%
HIV RNase H inh-2: HIV-1 RT RNase H inhibitors, retest, confirmation, biochemical | shares compounds with HIV RNase H inh-1 | Recombinant RT RNase H, fluorescent RNA/DNA duplex cleavage | inhibition, % at 10 µM | actives 39% (n = 1,000) | AID 651, 2007; in the data active = inhibition above about 48%; inconclusive = no clear call, values can overlap the other calls
Each line names hits and unclear results; the compound was inactive in the other large screens (follow-up assays come after a bar, where shown). The entries come from a sample that favours hits as a whole.

COc1cc2cc(C(c3nnnn3C3CCCC3)N3CCc4ccccc43)c(=O)[nH]c2cc1OC (stereo not drawn)	none
O=C(NCC(=O)N(c1cccc(F)c1)C(C(=O)NCC1CCCO1)c1ccccc1)c1ccco1 (stereo not drawn)	none
COC(=O)C1=C(C)N=c2s/c(=C/c3ccoc3)c(=O)n2C1c1ccccc1 (stereo not drawn)	none
CCC(CC)c1nc(NCCC(=O)O)c2ccccc2n1	HIV RNase H inh-1 76 | HIV RNase H inh-2 inactive
O=C(CSc1ccccn1)Nc1ccc(Br)cn1	none
COc1ccc(OCC(=O)Nc2cccc(-c3nc4ccccc4o3)c2)cc1	none
CN1CCN(C2=C(Cl)C(=O)N(c3cccc(Cl)c3)C2=O)CC1	HIV RNase H inh-1 70.2 | HIV RNase H inh-2 inactive
CN(C)S(=O)(=O)c1ccc(C(=O)OCC(=O)NC(=O)NCc2ccccc2)cc1	none
COCCn1c(SCCN2CCOCC2)nc2c1c(=O)[nH]c(=O)n2C	HIV RNase H inh-1 88 | HIV RNase H inh-2 60
CCC1CCCCN1S(=O)(=O)c1ccc2c(c1)CCN2C(=O)C1CCC1 (stereo not drawn)	none
C=CCOc1c(Br)cc(CNn2nnnc2N)cc1OCC	none
COc1ccc2[nH]cc(CCN=C3SCC(=O)N3C)c2c1	HIV RNase H inh-1 79.2 | HIV RNase H inh-2 inactive
CCOC(=O)c1cnc(SCC(=O)NCc2cccs2)nc1N	none
COc1cccc(-n2nnnc2SCC(=O)NCCc2ccccc2)c1	HIV RNase H inh-1 70 | HIV RNase H inh-2 inactive
O=C1CCCC2=C1C(c1ccccc1O)C1=C(CCCC1=O)O2	none
COCCn1c(COC)nc2ccccc21	none
COC(=O)c1ccc(Cn2nnc3c(sc4nc(N5CCOCC5)c5c(c43)CCCC5)c2=O)o1	none
CC(C)CCn1cnc2c(c1=O)c1nc3ccccc3nc1n2Cc1ccc2c(c1)OCO2	none
Cc1ccc(-c2csc(/C(C#N)=C(\O)CN3CCN(C(=O)c4ccco4)CC3)n2)cc1	none
Cc1cccc(-n2c(O)c(C=Nc3ccc4c(c3)OCO4)c3ccccc3c2=O)n1	HIV RNase H inh-1 65 | HIV RNase H inh-2 inactive
CCOC(=O)CSc1nc2ccccc2c(=O)n1CC1CCC(C(=O)NCc2ccco2)CC1 (stereo not drawn)	none
COc1ccc2c3c(c(=O)oc2c1OCC(N)=O)CCCC3	none
CCOC(=O)C1C(=O)NC(SCC(=O)OC)=C(C#N)C1c1ccccc1OCC (stereo not drawn)	none
CCOC(=O)c1sc(NC(=O)CSc2n[nH]c(-c3ccccc3)n2)c(C#N)c1C	HIV RNase H inh-1 83 | HIV RNase H inh-2 62
CCCCOC(=O)Nc1ccc(S(=O)(=O)Nc2cc(C)nc(C)n2)cc1	none
O=C1c2ccccc2C(=O)N1Cc1nc2ccccc2c(=O)n1CCCn1ccnc1	none
Cc1nc2nc(C)c(CCC(=O)N3CCOCC3)c(C)n2n1	none
O=C(NCC(=O)N(CC1CCCO1)C(C(=O)NC1CCCCC1)c1ccc(F)cc1)c1ccco1 (stereo not drawn)	none
CC(C)Nc1nc(SCC(=O)Nc2ccccc2)nc(N2CCOCC2)n1	none
CCCCn1c2nc3ccccc3nc2c2c(=N)oc(C)nc21	none
O=C1C(Cl)=C(N2CCCCC2)C(=O)N1c1ccccc1Cl	HIV RNase H inh-1 72 | HIV RNase H inh-2 inactive
O=C(CSc1nc2c(c(=O)[nH]1)CCC2)Nc1cccc(Cl)c1	HIV RNase H inh-1 87.3 | HIV RNase H inh-2 inactive
Cn1c(CNC(=O)Nc2cccc(Cl)c2)nnc1SCc1ccccc1	none
C=CCn1c(SCn2nnc3ccccc3c2=O)nnc1C1CCCCC1	none
Cc1cccc(-c2nsc(SCC(=O)N3CCCC3)n2)c1	HIV RNase H inh-1 79 | HIV RNase H inh-2 inactive
O=C1C(C=NCCCN2CCCC2=O)=C(O)c2ccccc21	none
CCC(=O)N1C(C(=O)N2CCCC2)CSC1c1ccc(OC)cc1 (stereo not drawn)	none
CC(=O)Nc1nc(SCCCc2ccccc2)n[nH]1	none
COc1ccc(C(=O)n2nc(-c3ccco3)nc2SC)cc1OC	none
Cc1c(Cl)cccc1NC(=O)CSc1nnc(CCNC(=O)OC(C)(C)C)o1	none
CCCCOc1ccc(N2C(=O)CC(N(O)c3ccccc3)C2=O)cc1 (stereo not drawn)	none
O=C(Nc1nnc(-c2ccccc2)o1)c1ccc(Cl)cc1	none
O=C(c1csc2c1CCCCC2)N1CCN(c2ncccn2)CC1	none
CCCCN1CCc2c([nH]c3c(C)cccc23)C1=O	none
Cc1nn(-c2ccccc2)c(Cl)c1C(=O)Nc1nnc(C2CCCC2)s1	none
O=C(O)c1ccc(NS(=O)(=O)c2ccc(Cl)cc2)cc1	none
Cc1ccc(-c2nnn(CC(=O)N(CC(=O)NC3CCCC3)c3cnc4ccccc4c3)n2)o1	none
Cc1cc(=O)cc(C)n1-c1ccccc1N1CCOCC1	none
Cc1cc(NC(=O)CSc2nc(-c3ccc(F)cc3)cs2)no1	none
COc1ccc(OC)c(CCNC(=O)CS(=O)(=O)Cc2nc(-c3ccccc3C)oc2C)c1	none
CCOC(=O)c1ccc(NS(=O)(=O)N2CCCCCC2)cc1	none
Cc1ccc(C)c(NC2=NS(=O)(=O)c3ccccc32)c1	none
CCOC(=O)C(C)Oc1ccc(=O)n(-c2ccccc2)n1 (stereo not drawn)	none
COc1cccc(-n2c(C)c(C(C)=O)c(C(C)=O)c2C)c1	none
Cc1cc(SCC(N)=O)nc(SCC(=O)c2ccccc2)n1	none
CS(=O)(=O)N1CCCC(C(=O)NCc2ccc(F)cc2)C1 (stereo not drawn)	none
C/C=C/Cn1c(SCc2ccccc2)nc2c1c(=O)[nH]c(=O)n2C	HIV RNase H inh-1 50 | HIV RNase H inh-2 inactive
N#Cc1c(N)sc(=S)c2c1CCN(Cc1ccccc1)C2	HIV RNase H inh-1 66.0 | HIV RNase H inh-2 inactive
Cc1noc(NS(=O)(=O)c2ccc(NC(=O)CSc3nc4c(cc3C#N)CCC4)cc2)c1C	HIV RNase H inh-1 77.5 | HIV RNase H inh-2 inconclusive
O=C(CSc1nc2ccccc2s1)NC(=O)NCc1ccco1	none
CN1CSC2=C(C#N)C(c3cccc(OCc4ccccc4)c3)CC(=O)N2C1 (stereo not drawn)	HIV RNase H inh-1 73.2 | HIV RNase H inh-2 59.8
CC(C)(C)OC(=O)NCCCCCc1nnc(SCC(=O)Nc2cccc(Cl)c2)o1	none
CCOC(=O)c1c(C)oc2c1c1c(c3ccccc32)OCN(Cc2cccnc2)C1	none
COc1ccc(/C(O)=C2\C(=O)C(=O)N(c3cc(C)on3)C2c2ccccc2OC)cc1 (stereo not drawn)	none
O=C(COC(=O)c1ccc(=O)n(Cc2ccccc2)n1)Nc1ccc2c(c1)OCCO2	none
O=C(c1ccccc1F)N1CCN(Cc2cccc(Cl)c2)CC1	none
O=C(c1ccc(CS(=O)(=O)c2ccccc2)o1)N1CCN(c2ncccn2)CC1	none
O=C(CSc1nc2ccccc2c2nc3ccccc3n12)NCc1ccco1	HIV RNase H inh-1 84 | HIV RNase H inh-2 64
Cc1ccc2nc(SCC(=O)Nc3cc(C)on3)[nH]c2c1	none
NC(=O)C1(N2CCCCC2)CCN(Cc2ccccc2Cl)CC1	none
CCc1nnc(NC(=O)CSc2nnc(Cc3ccccc3)o2)s1	none
Cc1ccc(Cl)cc1N1CCN(S(=O)(=O)c2ccc3c(c2)oc(=O)n3C)CC1	none
COC(=O)c1ccc(C(=O)OC)c(NC(=O)c2cc3ccccc3o2)c1	none
Cc1oc(C(=O)O)cc1CSc1nnc(-c2ccccc2)n1C	none
CCC(=O)c1cc(F)c(N2CCN(S(=O)(=O)c3ccc(C)cc3)CC2)cc1C	none
CCOc1ccccc1NC(=O)N1CCC(NC(=O)c2ccccc2C)CC1	none
COC(=O)C1=CN(C)C=C(C(=O)OC)C1c1ccc(O)c(OC)c1	none
Cc1cc(C)nc(SCC(=O)O)n1	none
CCCCOc1ccc(OCCCC)c2c1NC1(N2)C(=O)N(C(C)=O)c2ccccc21	none
c1ccc(-c2nnc3sc(-c4ccncc4)nn23)cc1	none
COc1ccccc1OC1=NS(=O)(=O)c2ccccc21	none
CC1=C(C#N)C(c2ccc3ncccc3c2)C(C#N)=C(C)N1	none
